Data taken from PubChem BioAssay.

These molecules were tested on Human papillomavirus type 1a E7 protein (residues 1-88) (assay: HPV1a E7 small-molecule binders, primary screen, biochemical, small-molecule microarray, residues 1-88, 635 nm (AID 1129)). Conditions: small-molecule microarray binding, fluorescence 635 nm; higher = more signal.
`C=C(/C(=C/C[C@H](OC(C)=O)c1ccc(OCCO)cc1)c1cc(C(=O)OC)ccc1OC)C(C)C` gave a composite z-score of 1.08. In the case of `COCCCNC(=O)[C@@]1(Sc2ccc(C)cc2)CC(=O)N(Cc2ccccc2Cl)[C@@H]1c1ccc(CO)cc1`, the composite z-score is reported as 1.12. Molecule `O=C(O)[C@H](Cc1ccccc1)n1cc(-c2ccccc2)nn1` has a composite z-score of 0.6. `CC(C)[Si](C#CCCCC#N)(Oc1ccccc1Br)C(C)C` was tested, and the composite z-score was 0.725. Work on `C=CC1c2cc(O)c(OC)cc2CCN1Cc1cccc(OC(F)(F)F)c1` (configuration not stated) yielded a composite z-score of 0.167. `O=C1OCCC=C[C@H]2OC34C=CCN(Cn5nnc6ccccc65)C(=O)[C@H]3N(CCO)C(=O)[C@@H]4C12` (some centres not stated) showed a composite z-score of -0.566. In the case of `CC(C)[Si](C#C[Si](C(C)C)(C(C)C)C(C)C)(O[C@H](C)c1cn(Cc2ccccc2)nn1)C(C)C`, the composite z-score is reported as 1.01.

These molecules were tested against Focal adhesion kinase 1 (Homo sapiens) (UniProt Q05397) (assay: PTK2 protein binding on printed compound slides – biochemical, small-molecule microarray, 635/667 nm fluorescence, BSA, DTT, primary screen (AID 1130;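 further: composite of spot emission at 667 nm and signal to noise over triplicate slides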)). Conditions: 635 nm fluorescence, higher = more signal.
Chain of Focal adhesion kinase 1 (Homo sapiens) (Q05397 whole entry, looked up): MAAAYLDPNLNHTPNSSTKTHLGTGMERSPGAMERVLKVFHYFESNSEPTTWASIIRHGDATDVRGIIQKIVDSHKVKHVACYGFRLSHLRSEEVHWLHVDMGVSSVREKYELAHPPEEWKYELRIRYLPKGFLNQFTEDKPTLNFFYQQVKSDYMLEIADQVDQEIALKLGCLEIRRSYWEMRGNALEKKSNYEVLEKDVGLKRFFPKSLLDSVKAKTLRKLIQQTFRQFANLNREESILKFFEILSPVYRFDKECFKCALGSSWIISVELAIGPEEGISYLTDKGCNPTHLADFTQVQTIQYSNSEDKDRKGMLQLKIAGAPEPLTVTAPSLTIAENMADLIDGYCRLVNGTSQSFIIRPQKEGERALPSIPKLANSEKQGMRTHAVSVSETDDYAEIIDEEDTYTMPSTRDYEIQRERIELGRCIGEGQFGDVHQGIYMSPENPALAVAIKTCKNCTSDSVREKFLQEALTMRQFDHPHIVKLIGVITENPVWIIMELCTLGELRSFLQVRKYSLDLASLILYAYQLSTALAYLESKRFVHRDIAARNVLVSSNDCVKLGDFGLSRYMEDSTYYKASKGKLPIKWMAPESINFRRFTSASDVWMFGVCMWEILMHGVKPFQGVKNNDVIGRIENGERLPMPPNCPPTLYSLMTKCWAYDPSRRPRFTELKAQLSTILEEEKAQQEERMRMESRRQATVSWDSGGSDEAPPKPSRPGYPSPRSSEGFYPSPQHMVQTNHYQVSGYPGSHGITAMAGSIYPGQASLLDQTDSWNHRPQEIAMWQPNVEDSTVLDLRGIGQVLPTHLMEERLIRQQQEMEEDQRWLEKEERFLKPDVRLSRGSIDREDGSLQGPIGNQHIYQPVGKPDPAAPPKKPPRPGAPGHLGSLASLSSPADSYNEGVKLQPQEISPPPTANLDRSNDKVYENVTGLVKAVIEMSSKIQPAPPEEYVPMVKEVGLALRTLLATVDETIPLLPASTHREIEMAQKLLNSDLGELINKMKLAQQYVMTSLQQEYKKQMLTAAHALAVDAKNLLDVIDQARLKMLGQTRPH
With `COC(=O)C[C@H]1O[C@@H](CCc2ccccc2)[C@@H](C)[C@@H]1[Si](C)(C)c1ccc(OC)cc1` the composite z-score was 0.217. In the case of `CC(=CC1CCCCC1)[C@@H](NC(=O)c1cccnc1)c1ccc(-c2ccccc2)cc1`, the composite z-score is reported as -0.0341. `[N-]=[N+]=Nc1ccccc1C[C@]1(C(=O)NCC(O)CO)N=C(c2ccc(OCCCO)cc2)O[C@H]1c1ccccc1` (some centres not stated) showed a composite z-score of 0.0141. Molecule `COCC(=C=CC[C@H](O)c1cccc(OCCO)c1)CCO` has a composite z-score of -0.0436. `COC(=O)[C@H](Cc1ccccc1)N[C@H](/C=C/C1CC1)[C@@H](O)Cc1ccccc1` showed a composite z-score of -0.295. In the case of `C=CCOC(=O)[C@H]1[C@@H]2C(=O)O[C@@H](c3ccccc3)[C@@H](c3ccccc3)N2[C@@H](c2ccc(OCCOC(=O)[C@@H]3C[C@@H]4C(=O)N5CCC[C@H]5C(=O)N4[C@@H]3c3cccc(OCCO)c3)cc2)[C@]12C(=O)Nc1ccc(I)cc12`, the composite z-score is reported as 0.402. `COCC(=C=CC[C@@H](O)c1ccc(OCCO)cc1)C[C@@H](O)c1ccccn1` gave a composite z-score of 0.359. In the case of `COc1ccc([Si](C)(C)[C@@H]2[C@@H](CCO)O[C@]3(C(=O)N(Cc4cccc(N5CCOC5=O)c4)c4ccccc43)[C@H]2C)cc1`, the composite z-score is reported as -0.0325. `[N-]=[N+]=Nc1ccccc1[C@H]1OC(c2ccc(OCCCO)cc2)=N[C@@]1(Cc1ccccc1)C(=O)N1CCOCC1` showed a composite z-score of 0.68. Work on `CN1C(=O)C2C=CC(C(O)C=Cc3ccc([N+](=O)[O-])cc3)N(Nc3ccccc3)C2C1=O` (configuration not stated) yielded a composite z-score of 0.198. In the case of `C#CCOc1ccc(C[C@@H](C(=O)OC)N(CC#C)[C@@H](/C=C/C2CC2)[C@H](O)Cc2ccccc2)cc1`, the composite z-score is reported as 0.0472. Work on `O=C(NCc1ccccc1)[C@@H]1c2ccccc2C(=O)N(C2Cc3ccccc3C2)[C@H]1c1ccc(CO)cc1` yielded a composite z-score of 0.166. `COC(=O)c1c2oc(c1C(=O)OC)C(=O)NC1(CCCCC1)c1cn(nn1)C[C@H](Cc1ccccc1)NC(=O)N[C@H](CO)CC2` showed a composite z-score of 0.244. With `CCCCCCc1nc(-c2ccc(-c3ccc(Cl)c(Cl)c3)o2)cc2c1[Si](C(C)C)(C(C)C)O[C@H]2c1ccccc1` the composite z-score was -0.132. `COCCOC(=O)N1C(=O)[C@@]2(c3cc(C#CC4(O)CCCCCC4)ccc31)[C@H](C(=O)Nc1nc3ccccc3s1)[C@H]1C(=O)O[C@H](c3ccccc3)[C@H](c3ccccc3)N1[C@@H]2c1ccc(OCCO)cc1` showed a composite z-score of -0.0405. In the case of `COC(=O)[C@@]1(Cc2ccc(OC)cc2)[C@H]2c3cc(C(=O)N4CCCC4)n(CCCNc4ncc(C(F)(F)F)cc4Cl)c3C[C@H]2CN1C(=O)c1ccccc1`, the composite z-score is reported as 1.1. In the case of `COC(=O)[C@@]1(Cc2ccc(OC)cc2)[C@H]2c3cc(C(=O)N4CCCC4)n(CCc4ccc(O)c(O)c4)c3C[C@H]2CN1C(=O)c1ccccc1`, the composite z-score is reported as 0.384. Molecule `Cc1c(NC(=O)/C(C#N)=C/c2cccc([N+](=O)[O-])c2)c(=O)n(-c2ccccc2)n1C` has a composite z-score of -0.148. Molecule `C[N+](C)(C)CCCC[C@@H]1NC(=O)[C@@H]2C[C@H](C(=O)NCCCCCCNC(=O)CS)[C@H](c3ccc(O)cc3)N2C1=O` has a composite z-score of -0.531. `COC(=O)[C@@]1(Cc2ccccc2)[C@H]2c3cc(C(=O)N4CCCC4)n(Cc4ccc(O)c(OC)c4)c3C[C@H]2CN1C(=O)c1ccccc1` gave a composite z-score of 0.553. `O=C1O[C@@H](c2ccccc2)[C@@H](c2ccccc2)N2[C@@H](c3ccccc3OCCO)[C@]3(C(=O)Nc4ccccc43)[C@@H](C(=O)O)[C@H]12` was tested, and the composite z-score was 0.66. For `CCCNC(=O)[C@@H]1c2ccccc2C(=O)N(Cc2ccccc2OC)[C@H]1c1ccc(CO)cc1`, the composite z-score was 0.609. For `CC[C@@H]1C=C(C(=O)O)[C@H](c2ccc(C)cc2)N1S(=O)(=O)c1ccc(C)cc1`, the composite z-score was 0.827. `O=C1O[C@H](c2ccccc2)[C@H](c2ccccc2)N2[C@H]1[C@@H](C(=O)NC[C@H](O)c1ccccc1)[C@]1(C(=O)Nc3ccccc31)[C@H]2c1ccc(O)cc1` gave a composite z-score of 0.223. For `Cc1ccc(S[C@]2(C(=O)NCC(C)C)CC(=O)N(Cc3cc(C(F)(F)F)cc(C(F)(F)F)c3)[C@@H]2c2ccc(CO)cc2)cc1`, the composite z-score was -0.261. Molecule `COCCOC(=O)N1C(=O)[C@@]2(c3cc(C#CC4=CCCCC4)ccc31)[C@H](c1ccc(OCCO)cc1)N1[C@H](c3ccccc3)[C@H](c3ccccc3)OC(=O)[C@H]1[C@@H]2C(=O)N1CCc2cc(OC)c(OC)cc2C1` has a composite z-score of 0.647. `COc1ccccc1CN1C(=O)c2ccccc2[C@@H](C(=O)NCc2ccccc2)[C@@H]1c1ccc(CO)cc1` showed a composite z-score of 0.377. `COCCOC(=O)N1C(=O)[C@@]2(c3ccccc31)[C@H](C(N)=O)[C@H]1C(=O)O[C@H](c3ccccc3)[C@H](c3ccccc3)N1[C@@H]2c1ccc(O)cc1` gave a composite z-score of 0.386. `C=C(/C(=C/C[C@H](OC(C)=O)c1ccc(OCCO)cc1)c1cc(C(=O)OC)ccc1OC)C(C)C` gave a composite z-score of 0.413. `COCCCNC(=O)[C@@]1(Sc2ccc(C)cc2)CC(=O)N(Cc2ccccc2Cl)[C@@H]1c1ccc(CO)cc1` was tested, and the composite z-score was 0.215. With `O=C(O)[C@H](Cc1ccccc1)n1cc(-c2ccccc2)nn1` the composite z-score was 0.218. `CC(C)[Si](C#CCCCC#N)(Oc1ccccc1Br)C(C)C` was tested, and the composite z-score was 0.3. `C=CC1c2cc(O)c(OC)cc2CCN1Cc1cccc(OC(F)(F)F)c1` (configuration not stated) was tested, and the composite z-score was 0.408. For `O=C1OCCC=C[C@H]2OC34C=CCN(Cn5nnc6ccccc65)C(=O)[C@H]3N(CCO)C(=O)[C@@H]4C12` (some centres not stated), the composite z-score was -0.225. `CC(C)[Si](C#C[Si](C(C)C)(C(C)C)C(C)C)(O[C@H](C)c1cn(Cc2ccccc2)nn1)C(C)C` showed a composite z-score of 0.677.
